Most compounds without a hit are left out; they make up all but 3.7% or so of the library.
ELG1 repair inh: qHTS screen for small molecules that inhibit ELG1-dependent DNA repair in human embryonic kidney (HEK293T) cells expressing luciferase-tagged ELG1; AID 504467, 2011; HEK293T ELG1-luciferase reporter, luminescence, 16 h; DNA damage induced by 5-fluorouridine; Potency, µM (highest dose often 46.1 µM), for inactives: at the highest dose activity change, negative = inhibition, most hits filed as inhibitors; hit rate 2.3% among 330,000; also: % is scaled to controls: 0 for no effect and ±100 for the full control effect; nearly all actives have a fitted effect of over 55% in size
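Step one: seed 2,000 cells per well. Step two: pin-transfer compound or DMSO alongside 5-fluorouridine. Step three: incubate 16 hr, 37 °C, 5% CO2. Step four: add ONE-Glo, wait 30 min, read luminescence.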
Nrf2 block: Nrf2 qHTS screen for inhibitors; A549 ARE-Fluc reporter, luciferase luminescence, 18-24 h; Potency, µM (top dose mostly 46 µM), inactives show at the top dose activity change, negative = inhibition, hits mostly inhibitors; hit rate 2.1% among 360,000; AID 504444, 2011; also: % is scaled to controls: 0 for no effect and ±100 for the full control effect; nearly all actives have a fitted effect of over 60% in size
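Nrf2 function is reported as luminescence of an ARE-controlled luciferase in A549 cells. Compounds were tested at several concentrations, and a CellTiter-Fluor read on the same wells flagged cytotoxicity.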
Nrf2 activator: qHTS of Nrf2 Activators; AID 624171, 2012; hit rate 0.31% among 410,000; Potency, µM (highest dose often 46.1 µM), without a hit: top-dose activation, hits mostly activators; AREc32 ARE-luciferase reporter (MCF7-derived line), luminescence, 24 h; also: % of control where 0% means no effect; nearly all actives have a fitted effect of over 65% in size
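AREc32_Fluc, 1000 cells/well, OPTI-MEM + 5% FBS, o/n 37 deg C 5% CO2; 23 nL cpd by pin tool, 24 hr; Steady-Glo 30 min RT, luminescence.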
A549 tox: Nrf2 qHTS screen for inhibitors: counterscreen for cytotoxicity | A549 ARE-Fluc cells, CellTiter-Fluor viability, 18-24 h | Potency, µM (top dose mostly 46 µM), for inactives: at the highest dose activity change, negative = cytotoxicity, usual class: inhibitors | hit rate 0.16% among 390,000; also: % is scaled to controls: 0 for no effect and ±100 for the full control effect
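A549 ARE_Fluc cells in 5% FBS OPTI-MEM were exposed to compounds in concentration-response for 18-24 h at 37 deg C. Viability was read by CellTiter-Fluor fluorescence (Ex 405/Em 525) after 30 min, before the luciferase read.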
* = called active by the depositor; ? = inconclusive; / = no result given; ! = a repeat was not active; [ ] = another dose, or the depositor's remark. Calls follow the shape of the dose curve; as a rule, active = well fitted curve in the direction sought with a large enough effect; inconclusive = small, poorly fitted or top-dose-only effect, or another doubt; inactive = no such curve, though single readings can be large; an effect the other way counts as inactive or inconclusive. Potency is read from the fitted curve at half-maximal effect.

SMILES	ELG1 repair inh	Nrf2 block	Nrf2 activator	A549 tox
O=C(c1cccc([N+](=O)[O-])c1)N1CCN(c2ccc(Nc3ccccc3)nn2)CC1	/	/	6%	-2%
O=C(CSc1nccc(-c2cccs2)n1)Nc1ccc(F)c(Cl)c1	-8%	?	7.9µM*	-1%
COc1ccc(NC(=O)c2cccc(Oc3ccccc3)c2)cn1	0%	26µM*	0%	-13%
O=C1NC(c2ccccc2Br)=N/C1=C\c1ccco1	?	17%	5.6µM*	-6%
Cc1cc2[nH]c3c(=O)n(Cc4ccccc4F)ncc3c2s1	/	-17%	/	0%
C=CCN(C/C(=N\O)c1sc(C(=O)OCC)nc1C)c1cccc(Br)c1	/	1%	4%	10%
O=C(N/N=C/c1cccnc1)c1ccccc1OCc1cccc(Br)c1	21µM*	-8%	-1%	-6%
COc1ccc(Nc2nc(OC)nc(OC)n2)cc1	?	1%	6%	17%
Cc1ccccc1C(=O)Nc1cccc(C(=O)OCc2cc(=O)n3c4c(sc3n2)CCCC4)c1	/	/	0%	-13%
CC(Oc1ccc(F)cc1)C(=O)Nc1nc(-c2ccccn2)cs1 (configuration not stated)	?	21µM*	9%	?
COc1ccc(/C=N/Nc2nnc(-c3ncc[nH]3)c3ccccc23)cc1	?	-1%	3%	-24%
COc1ccc(C(=O)NCc2nnc(SCC(=O)N3CCCc4ccccc43)o2)cc1OC	1%	-11%	0%	8%
COc1ccc(NS(=O)(=O)c2cccc(NC(=O)c3cnccn3)c2)cc1Br	18µM*	?	3%	1%
O=C(NC(c1ccc(Cl)cc1)c1cnccn1)C1CCN(Cc2cccc(C(F)(F)F)c2)CC1 (configuration not stated)	/	/	4%	/
COc1ccc2[nH]c(=O)c(CN(Cc3ccccc3OC)Cc3nnnn3CC3CCCO3)cc2c1 (configuration not stated)	16µM*	-11%	-1%	2%
COc1cc(C)c(NC(=O)COc2cccc3c2OC(C)(C)C3)cc1OC	18µM*	?	2%	-13%
Cc1cc(C)cc(NC(=O)Cn2cc(C(=O)C3CCCCC3)c3ccccc32)c1	/	?	-1%	-1%
Cc1ccc(C)c(N2CCN(C(=O)CCCOc3cc(=O)n(C)c4ccccc34)CC2)c1	?	23µM*	0%	?
S=c1[nH]nc(C2CCCCC2)n1/N=C/c1cccc(Cl)c1Cl	-1%	2%	5%	0%
O=C(C1CC(=O)N(c2ccccc2)C1)N1CCN(c2ccccc2F)CC1 (configuration not stated)	-14%	-4%	0%	-11%
CCOC(=O)Cc1csc(NC(=O)c2csc3c2CCCC3)n1	-10%	18µM*	0%	0%
Cc1cccc(N2CCN(CCCNC(=O)C3CCCN(c4ncnc5c4nc4n5CCCCC4)C3)CC2C)c1 (configuration not stated)	12µM*	?	0%	?
O=C(Nc1ccc(Cn2cccn2)cc1)c1ccc(COc2ccccc2Br)cc1	-20%	9.2µM*	1%	?
CCC(C)NC(=O)c1c(C)oc2nc(C)nc(N3CCOCC3)c12 (configuration not stated)	/	?	0%	-13%
COc1ccccc1N(CC(=O)N1CCC(C)CC1)S(=O)(=O)c1ccc(C)cc1	/	3%	3%	-16%
SMILES	ELG1 repair inh	Nrf2 block	Nrf2 activator	A549 tox
O=C(CCc1ccccc1)NNC(=S)NC(=O)c1ccccc1	14%	?	0%	-21%
C=Cc1ccc(Cn2c(C(=O)O)c(CNCc3cccs3)c3ccc(C)cc32)cc1	/	-27%	0%	15µM*
Cn1c(CSCc2ccc(F)cc2)nnc1SCC(=O)N1CCN(c2ccccc2)CC1	?	13µM*	0%	-6%
Cc1ccc(C)c(NC(=S)NCCSc2ccc(Cl)cc2)c1	2%	-14%	-1%	?
COc1ccc(Cn2c(C(=O)O)c(CNCc3ccc(OC)cc3OC)c3ccc(C)cc32)cc1	/	?	4%	13µM*
COc1cc(C#N)c(NC(=O)CN2CCN(CCO)CC2)cc1OC	8%	9%	-1%	2%
COc1ccc(-n2c(C)c(C)c3c(N)ncnc32)cc1	10µM*	?	0%	2%
CCn1c(=O)n(CC)c2cc(N3CCCC3)c(NC(=O)c3ccccc3F)cc21	?	-1%	0%	-14%
CCN(CC)CCN(C(=O)/C=C/c1cccs1)c1nc2ccc(OC)cc2s1	/	?	0%	-12%
O=C(Nc1ccccc1Cl)N1CCN(c2ccc3nnc(-c4ccccc4)n3n2)CC1	13µM*	?	3%	-5%
CCOC(=O)C1=C(CN2CCN(c3ccc(OC)cc3)CC2)NC(=O)NC1c1ccc(Cl)cc1 (configuration not stated)	/	?	0%	-24%
Cc1ccc(C)c(NS(=O)(=O)c2ccc3c4c(cccc24)C(=O)N3)c1	/	18µM*	-5%	-2%
Cc1ccc(S(=O)(=O)N2CCCC(C(=O)N3CCN(c4ccccc4)CC3)C2)cc1 (configuration not stated)	21µM*	?	-1%	-13%
Cc1noc(C)c1S(=O)(=O)N(C)C[C@H]1Oc2ccc(NS(=O)(=O)c3ccc(F)cc3)cc2C(=O)N([C@H](C)CO)C[C@@H]1C	5.8µM*	-2%	0%	14%
Cc1cccc(C(=O)Nc2cccc(-c3ccc4nncn4n3)c2)c1	?	12µM*	3%	0%
Cc1ccccc1N1CCN(c2ncnc3scc(-c4cccs4)c23)CC1	-26%	?	2%	-4%
O=C(c1ccccc1)N1CCN(c2ccc([N+](=O)[O-])c(NCc3cccnc3)c2)CC1	?	?	5%	-18%
COc1ccc(NS(=O)(=O)c2ccc(C)c(C(=O)N3CCN(Cc4cc(OC)ccc4OC)CC3)c2)cc1	/	-21%	-1%	-5%
CCOc1cc(/C=C2\CCC/C(=C\c3cc(Cl)c(O)c(OCC)c3)C2=O)cc(Cl)c1O	6.5µM*	?	?	?
CC(C)Cn1c([N+](=O)[O-])nc2c1c(=O)[nH]c(=O)n2C	23µM*	-15%	?	?
CC(C)Cc1ccc(C(C)C(=O)Nc2nccs2)cc1 (configuration not stated)	-12%	-12%	0%	?
CCOC(=O)C1CCN(c2cc3c(cc2NC(=O)c2ccc(OC)c(OC)c2)n(C)c(=O)n3C)CC1	1.6µM*	-15%	0%	0%
O=C(Nc1ccc(F)cc1)Nc1ccccc1N1CCCCC1	13µM*	?	6%	-28%
CCOC(=O)Cc1csc(NC(=O)CSc2nnc(-n3nc(C)cc3C)c3ccccc23)n1	?	?	3%	-15%
COc1cc(/C=N\NC(C)=O)ccc1OC/C=C/c1ccccc1	16µM*	2%	6%	1%
COc1cccc2[nH]c3c(N4CC(C)CC(C)C4)ncnc3c12 (configuration not stated)	15µM*	/	/	/
CCCS(=O)(=O)N1CCN(c2cc3c(cc2[N+](=O)[O-])n(C)c(=O)n3C)CC1	?	12µM*	4%	-13%
O=C(c1cc(C(=O)c2ccco2)cc(C(=O)c2ccco2)c1)c1ccco1	15%	-3%	5%	-1%

Assay outcomes deposited in PubChem by National Center for Advancing Translational Sciences (NCATS).
